Assay results from PubChem BioAssay (NCI).
The panel holds about 83,000 compounds, 20% with a hit somewhere; the sample as a whole holds those more often.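 48-hour exposure, single concentration, 96-well plates; percent growth endpoint where 0 means no net growth. Active: below 10.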 Calls of active or inactive are those of the source.

Experiments:
Test in all cases: NCI-60 one-dose screen, 48 h (100 = growth as untreated, 0 = no growth, -100 = all killed)
Settings in all cases: 10 µM unless noted
HCT-15 colon = system: HCT-15 colon
HT29 colon = system: HT29 colon
SNB-75 CNS = system: SNB-75 CNS
SNB-19 CNS = system: SNB-19 CNS
U251 CNS = system: U251 CNS
PC-3 prostate = system: PC-3 prostate
SK-MEL-5 melanoma = system: SK-MEL-5 melanoma
SK-MEL-28 melanoma = system: SK-MEL-28 melanoma
LOX IMVI melanoma = system: LOX IMVI melanoma
UACC-62 melanoma = system: UACC-62 melanoma

Measured: growth

CC1(C)CC[C@]2(C(=O)Nc3ccccn3)CC[C@]3(C)C(=CC[C@@H]4[C@@]5(C)C/C(=C/c6ccncc6)C(=O)C(C)(C)[C@@H]5CC[C@]43C)[C@@H]2C1
active: HT29 colon 9.45% | SK-MEL-5 melanoma -49.8%
inactive: HCT-15 colon 15.3% | SNB-75 CNS 91.6% | SNB-19 CNS 58.4% | U251 CNS 10.3% | PC-3 prostate 28% | SK-MEL-28 melanoma 37.5%

CC(=O)OC(C)COc1ccc(-c2ccccc2)cc1 (centres undefined)
inactive: HCT-15 colon 107% | HT29 colon 86% | SNB-75 CNS 89.6% | SNB-19 CNS 103% | U251 CNS 76.4% | PC-3 prostate 86.1% | SK-MEL-5 melanoma 99.8% | LOX IMVI melanoma 110% | SK-MEL-28 melanoma 104%

COc1cc2nc(Cl)nc(Nc3cccc(C(=O)/C=C/c4ccccc4)c3)c2cc1OC
active: HCT-15 colon -34.1% | HT29 colon 4.17%
inactive: SNB-75 CNS 62.1% | SNB-19 CNS 32.9% | U251 CNS 21.4% | PC-3 prostate 49.2% | SK-MEL-5 melanoma 68.8% | SK-MEL-28 melanoma 56.4%

Cc1ccc2oc(=O)cc(-c3sc(N4CCCCC4)nc3-c3ccccc3)c2c1
inactive: HCT-15 colon 96.9% | HT29 colon 99.9% | SNB-75 CNS 78.1% | SNB-19 CNS 95.3% | U251 CNS 101% | PC-3 prostate 88.1% | SK-MEL-5 melanoma 91.3% | LOX IMVI melanoma 91.2% | SK-MEL-28 melanoma 103%

OCC(CO)(CCl)CCl
inactive: HCT-15 colon 109% | HT29 colon 96.6% | SNB-75 CNS 96.8% | SNB-19 CNS 98.7% | U251 CNS 84.8% | PC-3 prostate 80.2% | SK-MEL-5 melanoma 104% | LOX IMVI melanoma 98.2% | SK-MEL-28 melanoma 103%

C=C(C)[C@@H]1CC[C@]2(C(=O)N3CCN(C)CC3)CC[C@]3(C)[C@H](CC[C@@H]4[C@@]5(C)C/C(=C/c6ccc(C(F)(F)F)cc6)C(=O)C(C)(C)[C@@H]5CC[C@]43C)[C@@H]12
inactive: HCT-15 colon 86.5% | HT29 colon 95.7% | SNB-75 CNS 80.7% | SNB-19 CNS 97.3% | U251 CNS 87.1% | PC-3 prostate 78.8% | SK-MEL-5 melanoma 99.1% | SK-MEL-28 melanoma 104%

COc1ccc(-c2n[nH]nc2-c2cc3ccccc3s2)cc1O
inactive: HCT-15 colon 20% | HT29 colon 29.9% | SNB-75 CNS 35.5% | SNB-19 CNS 27.6% | U251 CNS 15.8% | PC-3 prostate 16% | UACC-62 melanoma 33.7% | LOX IMVI melanoma 20.6% | SK-MEL-28 melanoma 38.4%

CC1(C)CC[C@]2(CO)CC[C@]3(C)C(=CC[C@@H]4[C@@]5(C)CC[C@H](NCO)C(C)(C)[C@@H]5CC[C@]43C)[C@@H]2C1
inactive: SNB-19 CNS 17.8% | SK-MEL-28 melanoma 60.8%
active: HCT-15 colon -76.1% | HT29 colon -43.2% | SNB-75 CNS -2.38% | U251 CNS -79.4% | PC-3 prostate 7.13% | SK-MEL-5 melanoma -2.6%

CCN(CC)c1ccc(/C=C/c2cc(C)c3ccccc3n2)cc1
inactive: HCT-15 colon 29.8% | SNB-75 CNS 42.7% | SNB-19 CNS 59.7% | U251 CNS 43% | PC-3 prostate 65% | UACC-62 melanoma 38.4% | LOX IMVI melanoma 52.2% | SK-MEL-28 melanoma 55.1%
active: HT29 colon 8.05%

O=C(Nc1ccc(/C=C2\SC(=O)N(Cc3ccc(OC(F)(F)F)cc3)C2=O)cc1)c1ccc(Cl)c([N+](=O)[O-])c1
active: U251 CNS -18.8% | PC-3 prostate 9.15%
inactive: HCT-15 colon 72.5% | HT29 colon 11.3% | SNB-75 CNS 85.5% | SNB-19 CNS 36.8% | UACC-62 melanoma 94.4% | LOX IMVI melanoma 73.1% | SK-MEL-28 melanoma 95.5%

CC1=NN(c2ccc(S(=O)(=O)O)cc2Cl)C(=O)C1
inactive: HCT-15 colon 112% | HT29 colon 109% | SNB-75 CNS 90.2% | SNB-19 CNS 96.2% | U251 CNS 107% | PC-3 prostate 103% | UACC-62 melanoma 103% | LOX IMVI melanoma 104% | SK-MEL-28 melanoma 122%

c1cc(N2CCCC2)c2nc(-c3[nH]ncc3Nc3ncnc4[nH]ccc34)[nH]c2c1
active: HCT-15 colon -26.4% | HT29 colon 1.13% | SNB-75 CNS -59.6% | SNB-19 CNS -13.1% | U251 CNS 3% | PC-3 prostate 3.86% | SK-MEL-5 melanoma -89.3% | SK-MEL-28 melanoma -53.3%

COc1cc2c(cc1-c1c(C)noc1C)ncc1nc(C3CCCCC3)n([C@@H](C)COC(F)F)c12
inactive: HCT-15 colon 20.9% | HT29 colon 13.5% | SNB-75 CNS 31.3% | SNB-19 CNS 45.6% | U251 CNS 47.1% | PC-3 prostate 30.3% | UACC-62 melanoma 21.9% | LOX IMVI melanoma 12.5%

Cc1cc(C=O)c(C)c2c1[nH]c1ccccc12
inactive: HCT-15 colon 99.8% | HT29 colon 93.2% | SNB-75 CNS 78.7% | SNB-19 CNS 94.6% | U251 CNS 94.1% | PC-3 prostate 92.5% | UACC-62 melanoma 57.3% | LOX IMVI melanoma 81.5% | SK-MEL-28 melanoma 110%

CCCNc1nc(N(C)O)nc(N(C)O)n1
inactive: HCT-15 colon 26.5% | HT29 colon 40.7% | SNB-75 CNS 77.3% | SNB-19 CNS 38.3% | U251 CNS 27.8% | PC-3 prostate 51.9% | UACC-62 melanoma 31.5% | LOX IMVI melanoma 22.9% | SK-MEL-28 melanoma 41.4%
